Measurements reported in the supplement of paper PMC11732987, “Enantioselective OTUD7B fragment discovery through chemoproteomics screening and high-throughput optimisation” (Communications Chemistry, 2025).

What was measured:
Assay in all cases: log2 ratio of Biotin-Ahx-Ub-VS probe labelling (compound/DMSO); higher = less target engagement, active = hit call of the paper (q ≤ 0.05, log2 ratio ≤ -1)
Conditions in all cases: treatment time: 3 h
[1] = compound: CCC1N(CCc2sccc12)C(=O)CCl
Procedure, shortened: (§1)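 For activity-based profiling, 495 µg portions of HEK293T lysate in Tris/CHAPS/IGEPAL buffer with protease inhibitors were treated in triplicate with compound at 50 or 200 µM or with DMSO for 3 h. A 1 h incubation with Biotin-Ahx-Ub-VS (0.5 µM final) followed, then NeutrAvidin enrichment, LysC and trypsin digestion and diaPASEF LC-MS/MS. The compound/DMSO base-two log ratios were averaged from median-normalised label-free quantities using an unpaired t-test. Proteins needed at least 2 unique peptides to be included.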

[2] = compound: CN1c2ccccc2C(CS1(=O)=O)NC(=O)CCl
Procedure, shortened: as §1

[3] = compound: Cl.ClCC(=O)N1CCc2ncncc2C1
Procedure, shortened: as §1

[4] = compound: Cl.Cn1ncc2C(CCCc12)NC(=O)CCl
Procedure, shortened: as §1

[5] = compound: ClCC(=O)NC1CCOc2ccccc12
Procedure, shortened: as §1

[6] = compound: ClCC(=O)NC1CCCc2ccccc12
Procedure, shortened: (§2)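 Values are average ratios of compound to vehicle from an unpaired t-test, limited to proteins with at least two unique peptides. HEK293T lysate (495 µg per sample, in Tris/CHAPS/IGEPAL buffer with protease inhibitors) was exposed in triplicate to a concentration series of compound or to vehicle for 3 h, then to Biotin-Ahx-Ub-VS at 0.5 µM final for 1 h. Labelled deubiquitinases were enriched on NeutrAvidin, digested with LysC and trypsin, and analysed by diaPASEF LC-MS/MS. Ratios are given on a log2 scale from Spectronaut label-free protein quantities normalised to the global median.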

[7] = compound: ClCC(=O)N[C@@H]1CCCc2ccccc12
Procedure, shortened: as §2

[8] = compound: ClCC(=O)N[C@H]1CCCc2ccccc12
Procedure, shortened: as §2

[9] = compound: CCC1N(CCc2cc(OC)c(Cl)cc12)C(=O)CCl
Procedure, shortened: as §1

[10] = compound: CCCC1N(CCc2cc(OC)c(OC)cc12)C(=O)CCl
Procedure, shortened: as §1

Measured: log2 ratio of Biotin-Ahx-Ub-VS probe labelling

EIF3F (UniProt O00303)
UniProt O00303, sequence (O00303 whole entry): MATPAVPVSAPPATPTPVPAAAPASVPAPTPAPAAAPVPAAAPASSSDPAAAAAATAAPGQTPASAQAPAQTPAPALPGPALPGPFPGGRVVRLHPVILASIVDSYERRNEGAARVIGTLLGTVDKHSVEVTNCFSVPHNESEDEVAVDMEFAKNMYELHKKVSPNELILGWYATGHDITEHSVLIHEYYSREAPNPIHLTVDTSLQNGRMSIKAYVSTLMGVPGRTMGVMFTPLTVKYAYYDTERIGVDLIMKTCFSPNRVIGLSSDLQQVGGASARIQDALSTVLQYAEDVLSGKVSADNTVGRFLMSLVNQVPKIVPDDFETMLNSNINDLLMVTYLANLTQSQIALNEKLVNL
inactive: [1]; compound concentration: 50uM -0.16 | [1]; compound concentration: 200uM -0.05 | [2]; compound concentration: 50uM -0.111 | [2]; compound concentration: 200uM -0.0123 | [3]; compound concentration: 50uM 0.026 | [3]; compound concentration: 200uM -0.017 | [4]; compound concentration: 50uM -0.0544 | [4]; compound concentration: 200uM -0.232 | [5]; compound concentration: 50uM -0.204 | [5]; compound concentration: 200uM 0.0458 | [6]; compound concentration: 0.78uM -0.0827 | [6]; compound concentration: 1.56uM 0.0402 | [6]; compound concentration: 3.13uM -0.164 | [6]; compound concentration: 6.25uM -0.148 | [6]; compound concentration: 12.5uM 0.141 | [6]; compound concentration: 25uM -0.0954 | [6]; compound concentration: 50uM -0.209 | [6]; compound concentration: 100uM -0.401 | [6]; compound concentration: 200uM -0.0132 | [7]; compound concentration: 0.78uM -0.295 | [7]; compound concentration: 1.56uM 0.0826 | [7]; compound concentration: 3.13uM -0.0906 | [7]; compound concentration: 6.25uM -0.461 | [7]; compound concentration: 12.5uM -0.244 | [7]; compound concentration: 25uM -0.214 | [7]; compound concentration: 50uM -0.034 | [7]; compound concentration: 100uM 0.00457 | [7]; compound concentration: 200uM 0.0644 | [8]; compound concentration: 0.78uM -0.0754 | [8]; compound concentration: 1.56uM -0.0584 | [8]; compound concentration: 3.13uM -0.182 | [8]; compound concentration: 6.25uM 0.0402 | [8]; compound concentration: 12.5uM -0.0792 | [8]; compound concentration: 25uM -0.00315 | [8]; compound concentration: 50uM -0.0696 | [8]; compound concentration: 100uM -0.0985 | [8]; compound concentration: 200uM -0.313 | [9]; compound concentration: 50uM -0.015 | [9]; compound concentration: 200uM -0.16 | [10]; compound concentration: 50uM -0.0996 | [10]; compound concentration: 200uM 0.154

USP34 (UniProt Q70CQ2)
UniProt Q70CQ2, sequence (Q70CQ2 whole entry): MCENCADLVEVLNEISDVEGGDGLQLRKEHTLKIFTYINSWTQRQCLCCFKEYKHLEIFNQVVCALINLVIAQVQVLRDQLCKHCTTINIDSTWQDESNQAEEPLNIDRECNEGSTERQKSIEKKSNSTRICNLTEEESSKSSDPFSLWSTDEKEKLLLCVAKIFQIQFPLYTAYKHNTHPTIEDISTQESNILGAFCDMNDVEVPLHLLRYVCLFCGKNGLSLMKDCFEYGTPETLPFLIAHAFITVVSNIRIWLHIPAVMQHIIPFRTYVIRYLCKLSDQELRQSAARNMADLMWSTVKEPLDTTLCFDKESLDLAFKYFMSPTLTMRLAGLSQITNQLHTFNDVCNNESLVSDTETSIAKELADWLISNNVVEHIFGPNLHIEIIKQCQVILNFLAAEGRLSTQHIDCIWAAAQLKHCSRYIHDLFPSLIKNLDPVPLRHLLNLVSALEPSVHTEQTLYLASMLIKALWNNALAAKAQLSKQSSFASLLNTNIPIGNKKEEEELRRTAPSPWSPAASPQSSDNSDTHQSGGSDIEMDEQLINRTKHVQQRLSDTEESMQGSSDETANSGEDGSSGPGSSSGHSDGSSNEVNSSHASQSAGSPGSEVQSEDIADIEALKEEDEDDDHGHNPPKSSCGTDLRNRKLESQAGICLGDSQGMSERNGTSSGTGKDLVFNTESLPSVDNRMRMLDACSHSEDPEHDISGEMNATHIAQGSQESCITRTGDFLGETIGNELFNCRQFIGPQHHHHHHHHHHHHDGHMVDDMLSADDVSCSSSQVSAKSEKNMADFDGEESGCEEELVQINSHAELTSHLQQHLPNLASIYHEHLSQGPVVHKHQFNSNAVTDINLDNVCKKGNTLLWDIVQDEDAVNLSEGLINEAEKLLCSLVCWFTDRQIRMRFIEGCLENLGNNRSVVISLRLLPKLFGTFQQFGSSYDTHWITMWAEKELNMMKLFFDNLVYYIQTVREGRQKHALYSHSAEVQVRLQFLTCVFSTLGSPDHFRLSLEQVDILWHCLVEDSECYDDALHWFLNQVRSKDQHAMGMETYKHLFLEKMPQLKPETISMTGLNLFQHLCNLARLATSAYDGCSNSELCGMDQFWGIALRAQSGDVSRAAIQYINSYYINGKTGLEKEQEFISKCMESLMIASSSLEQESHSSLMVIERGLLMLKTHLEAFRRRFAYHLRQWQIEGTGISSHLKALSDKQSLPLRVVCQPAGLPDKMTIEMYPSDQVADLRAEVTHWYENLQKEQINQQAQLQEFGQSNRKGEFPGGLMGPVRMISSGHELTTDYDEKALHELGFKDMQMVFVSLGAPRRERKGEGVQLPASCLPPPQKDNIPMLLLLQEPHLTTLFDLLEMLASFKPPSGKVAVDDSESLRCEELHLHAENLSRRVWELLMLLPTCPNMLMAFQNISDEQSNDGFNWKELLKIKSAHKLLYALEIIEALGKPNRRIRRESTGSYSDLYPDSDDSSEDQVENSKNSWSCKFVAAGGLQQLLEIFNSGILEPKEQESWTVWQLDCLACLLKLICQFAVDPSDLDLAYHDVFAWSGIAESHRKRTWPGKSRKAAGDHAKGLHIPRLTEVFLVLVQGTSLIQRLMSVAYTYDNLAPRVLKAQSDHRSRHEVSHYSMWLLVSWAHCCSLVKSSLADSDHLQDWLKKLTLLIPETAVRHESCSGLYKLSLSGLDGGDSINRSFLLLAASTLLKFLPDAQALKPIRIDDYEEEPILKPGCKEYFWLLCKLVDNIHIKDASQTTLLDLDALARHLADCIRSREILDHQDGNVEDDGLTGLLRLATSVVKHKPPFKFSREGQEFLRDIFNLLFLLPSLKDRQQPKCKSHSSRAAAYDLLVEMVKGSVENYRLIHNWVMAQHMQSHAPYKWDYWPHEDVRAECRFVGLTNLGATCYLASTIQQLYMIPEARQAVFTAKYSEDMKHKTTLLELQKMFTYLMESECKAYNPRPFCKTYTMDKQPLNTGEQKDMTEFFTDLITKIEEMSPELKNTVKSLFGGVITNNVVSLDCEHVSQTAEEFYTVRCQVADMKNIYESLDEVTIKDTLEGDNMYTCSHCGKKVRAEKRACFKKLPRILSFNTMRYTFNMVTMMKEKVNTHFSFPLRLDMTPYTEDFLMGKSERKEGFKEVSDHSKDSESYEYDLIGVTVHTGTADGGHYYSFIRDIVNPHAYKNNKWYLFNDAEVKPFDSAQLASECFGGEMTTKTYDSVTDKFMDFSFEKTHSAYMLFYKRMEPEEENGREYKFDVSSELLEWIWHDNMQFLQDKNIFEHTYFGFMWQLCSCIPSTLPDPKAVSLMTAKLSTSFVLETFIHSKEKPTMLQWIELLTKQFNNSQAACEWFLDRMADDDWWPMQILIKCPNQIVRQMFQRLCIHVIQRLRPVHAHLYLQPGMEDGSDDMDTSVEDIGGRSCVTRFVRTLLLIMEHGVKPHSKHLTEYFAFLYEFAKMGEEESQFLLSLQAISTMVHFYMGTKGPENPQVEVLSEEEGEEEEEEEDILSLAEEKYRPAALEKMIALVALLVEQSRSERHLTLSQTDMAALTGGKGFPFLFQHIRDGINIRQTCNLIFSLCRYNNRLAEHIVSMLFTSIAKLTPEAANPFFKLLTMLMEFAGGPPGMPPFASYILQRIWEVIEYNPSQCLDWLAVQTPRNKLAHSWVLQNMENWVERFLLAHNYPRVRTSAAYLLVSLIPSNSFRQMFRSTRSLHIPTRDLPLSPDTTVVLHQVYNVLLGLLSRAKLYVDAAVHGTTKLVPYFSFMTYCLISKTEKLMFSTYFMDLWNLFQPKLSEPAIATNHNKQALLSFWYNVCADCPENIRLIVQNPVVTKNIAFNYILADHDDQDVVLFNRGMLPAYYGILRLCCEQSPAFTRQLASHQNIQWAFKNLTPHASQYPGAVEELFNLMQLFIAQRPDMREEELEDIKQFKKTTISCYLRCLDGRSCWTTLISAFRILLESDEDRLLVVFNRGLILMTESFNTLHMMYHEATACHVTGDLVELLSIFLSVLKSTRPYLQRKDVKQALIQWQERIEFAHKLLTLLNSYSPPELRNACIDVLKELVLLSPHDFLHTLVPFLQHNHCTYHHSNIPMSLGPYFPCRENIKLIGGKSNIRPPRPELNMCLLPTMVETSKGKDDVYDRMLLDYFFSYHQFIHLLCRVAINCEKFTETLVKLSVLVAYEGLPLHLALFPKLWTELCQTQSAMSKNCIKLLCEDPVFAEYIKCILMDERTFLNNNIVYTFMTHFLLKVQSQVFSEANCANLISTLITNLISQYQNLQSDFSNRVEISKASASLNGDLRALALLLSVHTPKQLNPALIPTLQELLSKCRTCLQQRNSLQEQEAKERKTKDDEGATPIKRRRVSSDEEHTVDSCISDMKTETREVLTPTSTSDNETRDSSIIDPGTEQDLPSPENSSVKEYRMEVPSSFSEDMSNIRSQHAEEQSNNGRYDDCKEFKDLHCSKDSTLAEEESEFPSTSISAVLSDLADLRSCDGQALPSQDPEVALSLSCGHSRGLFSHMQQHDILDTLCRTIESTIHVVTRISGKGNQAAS
active: [9]; compound concentration: 200uM -1.07
inactive: [1]; compound concentration: 50uM 0.0562 | [1]; compound concentration: 200uM 0.0678 | [2]; compound concentration: 50uM -0.259 | [2]; compound concentration: 200uM -0.515 | [3]; compound concentration: 50uM -0.659 | [3]; compound concentration: 200uM 0.31 | [4]; compound concentration: 50uM 0.745 | [4]; compound concentration: 200uM -0.98 | [5]; compound concentration: 50uM -0.212 | [5]; compound concentration: 200uM -0.0537 | [6]; compound concentration: 0.78uM 0.221 | [6]; compound concentration: 1.56uM 0.0458 | [6]; compound concentration: 3.13uM 0.0621 | [6]; compound concentration: 6.25uM -0.0557 | [6]; compound concentration: 12.5uM -0.314 | [6]; compound concentration: 25uM 0.126 | [6]; compound concentration: 50uM 0.134 | [6]; compound concentration: 100uM 0.11 | [6]; compound concentration: 200uM -0.619 | [7]; compound concentration: 0.78uM -0.0727 | [7]; compound concentration: 1.56uM -0.0851 | [7]; compound concentration: 3.13uM -0.276 | [7]; compound concentration: 6.25uM -0.184 | [7]; compound concentration: 12.5uM -0.209 | [7]; compound concentration: 25uM -0.23 | [7]; compound concentration: 50uM -0.396 | [7]; compound concentration: 100uM 0.0355 | [7]; compound concentration: 200uM 0.0474 | [8]; compound concentration: 0.78uM 0.0344 | [8]; compound concentration: 1.56uM -0.271 | [8]; compound concentration: 3.13uM -0.199 | [8]; compound concentration: 6.25uM 0.0878 | [8]; compound concentration: 12.5uM 0.322 | [8]; compound concentration: 25uM -0.00214 | [8]; compound concentration: 50uM 0.198 | [8]; compound concentration: 100uM 0.181 | [8]; compound concentration: 200uM -0.295 | [9]; compound concentration: 50uM 0.165 | [10]; compound concentration: 50uM 0.0993 | [10]; compound concentration: 200uM 0.244

USP48 (UniProt Q86UV5)
UniProt Q86UV5, sequence (Q86UV5 whole entry): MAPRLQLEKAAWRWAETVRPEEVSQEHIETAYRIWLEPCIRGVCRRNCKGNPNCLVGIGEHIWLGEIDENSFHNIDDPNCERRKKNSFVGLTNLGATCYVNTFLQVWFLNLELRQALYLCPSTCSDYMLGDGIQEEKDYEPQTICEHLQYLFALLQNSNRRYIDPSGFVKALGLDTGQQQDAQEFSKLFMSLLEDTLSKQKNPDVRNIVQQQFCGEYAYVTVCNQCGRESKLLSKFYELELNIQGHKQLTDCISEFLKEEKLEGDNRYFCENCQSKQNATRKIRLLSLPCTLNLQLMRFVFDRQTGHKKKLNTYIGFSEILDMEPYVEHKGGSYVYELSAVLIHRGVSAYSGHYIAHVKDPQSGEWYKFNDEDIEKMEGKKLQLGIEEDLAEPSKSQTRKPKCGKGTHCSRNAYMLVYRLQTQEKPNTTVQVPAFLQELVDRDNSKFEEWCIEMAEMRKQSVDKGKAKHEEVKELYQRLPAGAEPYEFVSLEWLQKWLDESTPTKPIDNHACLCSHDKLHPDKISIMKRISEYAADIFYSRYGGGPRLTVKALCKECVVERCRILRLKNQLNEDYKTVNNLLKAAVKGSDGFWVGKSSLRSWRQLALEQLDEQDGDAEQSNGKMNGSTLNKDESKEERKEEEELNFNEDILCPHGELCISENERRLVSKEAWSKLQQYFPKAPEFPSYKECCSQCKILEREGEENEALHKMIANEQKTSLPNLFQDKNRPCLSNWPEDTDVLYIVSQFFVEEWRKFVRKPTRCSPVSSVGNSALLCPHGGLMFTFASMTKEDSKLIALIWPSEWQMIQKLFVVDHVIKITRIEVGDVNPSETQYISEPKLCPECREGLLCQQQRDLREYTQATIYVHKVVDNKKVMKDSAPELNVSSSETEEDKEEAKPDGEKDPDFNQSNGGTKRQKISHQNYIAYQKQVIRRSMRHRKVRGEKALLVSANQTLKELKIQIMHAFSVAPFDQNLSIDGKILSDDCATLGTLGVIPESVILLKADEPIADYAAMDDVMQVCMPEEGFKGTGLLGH
inactive: [1]; compound concentration: 50uM 0.0438 | [1]; compound concentration: 200uM -0.229 | [2]; compound concentration: 50uM -0.0584 | [2]; compound concentration: 200uM -0.173 | [3]; compound concentration: 50uM 0.0472 | [3]; compound concentration: 200uM -0.0578 | [4]; compound concentration: 50uM 0.11 | [4]; compound concentration: 200uM -0.141 | [5]; compound concentration: 50uM -0.181 | [5]; compound concentration: 200uM 0.181 | [6]; compound concentration: 0.78uM -0.207 | [6]; compound concentration: 1.56uM -0.126 | [6]; compound concentration: 3.13uM -0.133 | [6]; compound concentration: 6.25uM -0.353 | [6]; compound concentration: 12.5uM -0.196 | [6]; compound concentration: 25uM -0.157 | [6]; compound concentration: 50uM -0.212 | [6]; compound concentration: 100uM -0.103 | [6]; compound concentration: 200uM -0.378 | [7]; compound concentration: 0.78uM -0.118 | [7]; compound concentration: 1.56uM 0.0156 | [7]; compound concentration: 3.13uM -0.424 | [7]; compound concentration: 6.25uM -0.193 | [7]; compound concentration: 12.5uM -0.0735 | [7]; compound concentration: 25uM -0.174 | [7]; compound concentration: 50uM -0.19 | [7]; compound concentration: 100uM -0.106 | [7]; compound concentration: 200uM -0.351 | [8]; compound concentration: 0.78uM -0.189 | [8]; compound concentration: 1.56uM -0.192 | [8]; compound concentration: 3.13uM -0.141 | [8]; compound concentration: 6.25uM -0.00525 | [8]; compound concentration: 12.5uM -0.0911 | [8]; compound concentration: 25uM -0.00111 | [8]; compound concentration: 50uM -0.0046 | [8]; compound concentration: 100uM -0.171 | [8]; compound concentration: 200uM -0.203 | [9]; compound concentration: 50uM -0.171 | [9]; compound concentration: 200uM -0.314 | [10]; compound concentration: 50uM -0.217 | [10]; compound concentration: 200uM -0.148
